Assay results: PubChem BioAssay AID1159580 (chemical genetic matrix, 2015)
Several values for one entry are separate records, joined by “and”; a condition that tells them apart may be missing. Equal entries are not always repeated. Out of some 5,500 compounds screened, about 2,000 (36%) were called active. Roughly 18% stayed inconclusive and do not appear here. Cut-off read from the data, not from the text of the source: active = normalized growth mostly below about 0.91 (no sharp cut-off); inconclusive = no clear call, values can overlap the other calls; inactive = mostly above about 0.92. This is one part of the list.

Assay: chemical genetic growth profiling, strain panel (AID 1159580);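 note: tested at 20 µM; growth read once vehicle control cultures reached saturation at 30 °C; 1 = growth at the plate median or of vehicle wells; lower values mean less growth of the strain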
Settings: S. cerevisiae deletion strains, growth OD

Measured: normalized growth

S=c1nc[nH]c2nc[nH]c12
inactive: locus YAL013W, strain DEP1, stronger effect = lower value 0.996 | locus YAL021C, strain ccr4, stronger effect = lower value 1.02 | locus YAL026C, strain drs2, stronger effect = lower value 0.991 | locus YAL030W, strain snc1, stronger effect = lower value 1.02 | locus YBL061C, strain skt5, stronger effect = lower value 1.02 | locus YBR009C, strain hhf1, stronger effect = lower value 0.997 | locus YBR021W, strain FUR4, stronger effect = lower value 0.997 | locus YBR023C, strain chs3, stronger effect = lower value 1.02 | locus YBR171W, strain sec66, stronger effect = lower value 0.976 | locus YBR229C, strain ROT2, stronger effect = lower value 1 | locus YBR231C, strain swc5, stronger effect = lower value 1.02 | locus YBR279W, strain paf1, stronger effect = lower value 1 | locus YCL011C, strain gbp2, stronger effect = lower value 0.972 | locus YCL016C, strain dcc1, stronger effect = lower value 1.01 | locus YCL029C, strain bik1, stronger effect = lower value 0.976 | locus YCL069W, strain vba3, stronger effect = lower value 0.964 | locus YCR088W, strain abp1, stronger effect = lower value 0.977 | locus YDL005C, strain med2, stronger effect = lower value 0.988 | locus YDL035C, strain GPR1, stronger effect = lower value 1 | locus YDL040C, strain nat1, stronger effect = lower value 1.02 | locus YDL074C, strain BRE1, stronger effect = lower value 1 | locus YDL101C, strain DUN1, stronger effect = lower value 0.996 | locus YDL134C, strain PPH21, stronger effect = lower value 1.01 | locus YDL185W, strain tfp1, stronger effect = lower value 0.964 | locus YDL192W, strain arf1, stronger effect = lower value 0.974 | locus YDR001C, strain nth1, stronger effect = lower value 0.972 | locus YDR069C, strain doa4, stronger effect = lower value 1.02 | locus YDR101C, strain arx1, stronger effect = lower value 1 | locus YDR137W, strain rgp1, stronger effect = lower value 1.02 | locus YDR150W, strain NUM1, stronger effect = lower value 0.999 | locus YDR159W, strain sac3, stronger effect = lower value 0.985 | locus YDR162C, strain NBP2, stronger effect = lower value 0.996 | locus YDR195W, strain ref2 0.992 | locus YDR297W, strain sur2, stronger effect = lower value 1.02 | locus YDR318W, strain mcm21, stronger effect = lower value 0.977 | locus YDR334W, strain swr1, stronger effect = lower value 1.05 | locus YDR335W, strain msn5, stronger effect = lower value 1.01 | locus YDR388W, stronger effect = lower value 0.999 | locus YDR392W, strain spt3, stronger effect = lower value 1.01 | locus YDR502C, strain sam2, stronger effect = lower value 0.991 | locus YEL003W, strain gim4, stronger effect = lower value 0.963 | locus YEL037C, strain rad23, stronger effect = lower value 0.977 | locus YEL061C, strain CIN8 (second series), stronger effect = lower value 0.992 | locus YEL061C, strain CIN8, stronger effect = lower value 0.991 | locus YER015W, strain faa2, stronger effect = lower value 1.01 | locus YER016W, strain bim1, stronger effect = lower value 1 | locus YER110C, stronger effect = lower value 0.969 | locus YER111C, strain swi4, stronger effect = lower value 0.966 | locus YER155C, strain BEM2 (second series), stronger effect = lower value 0.963 | locus YER155C, strain BEM2, stronger effect = lower value 0.99 | locus YER167W, strain BCK2, stronger effect = lower value 0.987 | locus YFR010W, strain ubp6, stronger effect = lower value 0.987 | locus YGL078C, strain dbp3, stronger effect = lower value 0.984 | locus YGL086W, strain mad1, stronger effect = lower value 1.01 | locus YGL167C, strain pmr1, stronger effect = lower value 1.01 | locus YGL173C, strain kem1, stronger effect = lower value 1 | locus YGL227W, strain vid30, stronger effect = lower value 0.975 | locus YGL240W, strain doc1, stronger effect = lower value 1.01 | locus YGL248W, strain PDE1, stronger effect = lower value 0.995 | locus YGL253W, strain hxk2, stronger effect = lower value 1.02 | locus YGR078C, strain PAC10, stronger effect = lower value 1 | locus YGR135W, strain pre9, stronger effect = lower value 0.941 | locus YGR252W, strain gcn5, stronger effect = lower value 0.979 | locus YHR013C, strain ard1, stronger effect = lower value 1.06 | locus YHR027C, strain rpn1, stronger effect = lower value 1.01 | locus YHR030C, strain SLT2, stronger effect = lower value 0.999 and 1.02 | locus YHR079C, strain IRE1 (second series), stronger effect = lower value 0.983 | locus YHR079C, strain IRE1, stronger effect = lower value 1 | locus YHR094C, strain hxt1, stronger effect = lower value 0.987 | locus YHR129C, strain ARP1, stronger effect = lower value 1 | locus YHR142W, strain chs7, stronger effect = lower value 0.999 | locus YHR200W, strain rpn10, stronger effect = lower value 0.98 | locus YIL066C, strain RNR3, stronger effect = lower value 1 | locus YIL073C, strain SPO22, stronger effect = lower value 0.934 | locus YIL125W, strain kgd1, stronger effect = lower value 0.994 | locus YIR030C, strain dcg1, stronger effect = lower value 0.974 | locus YJL092W, strain hpr5, stronger effect = lower value 0.986 | locus YJL095W, strain BCK1 (second series), stronger effect = lower value 1.01 | locus YJL095W, strain BCK1, stronger effect = lower value 0.983 and 1.02 | locus YJL115W, strain asf1, stronger effect = lower value 0.972 | locus YJL129C, strain trk1, stronger effect = lower value 0.97 | locus YJL134W, strain LCB3, stronger effect = lower value 0.984 | locus YJL154C, strain vps35, stronger effect = lower value 0.967 | locus YJL164C, strain tpk1, stronger effect = lower value 0.988 | locus YJL166W, strain qcr8, stronger effect = lower value 1.01 | locus YJL168C, strain set2, stronger effect = lower value 0.989 | locus YJL187C, strain SWE1 (second series), stronger effect = lower value 0.997 | locus YJR043C, strain POL32, stronger effect = lower value 1 | locus YJR066W, strain TOR1, stronger effect = lower value 0.975
